The results in this text go back to PubChem BioAssay.

A number with no mark means an inactive call. The rule behind the calls is not given here.

A short description of the assay: inhibitors of hydroxyurea-induced Chk1 phosphorylation, primary screen, imaging, HeLa, phospho-Chk1 nuclear intensity (AID 1187). Note: test concentration not given here. As to conditions: hydroxyurea-induced phospho-Chk1 immunofluorescence imaging, higher = more signal.
On to `CCCCC(=C=CC[C@H](O)c1ccccc1OCCO)CCO`, for which the z-score was 0.181.
Consider `CC1C2C(CCCO)=CC(C3C(=O)N(C)C(=O)C23)N1Cc1cccc(OC(F)(F)F)c1` (stereo not drawn), for which the z-score is -0.301.
The figure for `C[C@]1(C(=O)O)c2ccccc2C(=O)N(Cc2cc(C(F)(F)F)cc(C(F)(F)F)c2)[C@H]1c1ccc(CO)cc1` is 0.362.
In the case of `OCCCc1cc[n+](Cc2cc3c(cc2Br)OCO3)cc1`, the z-score is 0.0561.
On to `COc1cc(Cc2cc3c(c(CCc4ccccc4)n2)[Si](C(C)C)(C(C)C)O[C@H]3c2ccccc2)cc(OC)c1OC`, for which the z-score was -0.286.
In the case of `O=C1C2C=CC(C(O)C(c3ccccc3)c3ccccc3)N(Nc3ccccc3F)C2C(=O)N1c1ccccc1` (stereo not drawn) it was 0.29; in that of `[N-]=[N+]=NCc1ccccc1[C@H]1OC(c2ccc(OCCCO)cc2)=N[C@@]1(CCS(=O)(=O)c1ccccc1)C(=O)NCCN1CCOCC1`, -0.0229.
The figure for `COc1ccc(C(=O)Nc2ccc(CN3C(=O)[C@@]4(O[C@@H](CC(=O)N(CCO)Cc5ccccc5)[C@H]([Si](C)(C)c5ccc(OC)cc5)[C@H]4C)c4ccccc43)cc2)cc1` is -0.262.
In the case of `COc1ccc(C(=O)Nc2cccc(CN3C(=O)[C@]4(O[C@H](CC(=O)N(CCO)Cc5ccccc5)[C@@H]([Si](C)(C)c5ccc(OC)cc5)[C@@H]4C)c4ccccc43)c2)cc1` it was 0.0153.
Turning to `C=CC[C@]1(C(=O)NCC(O)CO)N=C(c2ccc(OCCCO)cc2)O[C@H]1c1ccccc1CN=[N+]=[N-]` (stereo partly drawn), the z-score was -0.482.
Turning to `O=C1C2C=CC(C(O)C3CC=CCC3)N(Nc3ccc([N+](=O)[O-])cc3)C2C(=O)N1c1ccccc1` (stereo not drawn), the z-score is -0.101.
The figure for `CCCCN1CC=CC23O[C@@H]4C=CCCOC(=O)C4[C@H]2C(=O)N(CCO)[C@@H]3C1=O` (stereo partly drawn) is -0.815; for `COc1ccc([Si](C)(C)[C@@H]2[C@@H](CC(=O)N3Cc4ccccc4C[C@H]3CO)O[C@]3(C(=O)N(Cc4ccc(I)cc4)c4ccccc43)[C@H]2C)cc1` it is -0.295.
